Source: PubChem BioAssay AID1159580 (chemical genetic matrix, 2015)
Out of some 5,500 compounds screened, about 2,000 (36%) were called active. Another 18% or so got no clear call; they are omitted. Cut-off read from the data, not from the text of the source: active = normalized growth mostly below about 0.91 (no sharp cut-off); inconclusive = no clear call, values can overlap the other calls; inactive = mostly above about 0.92. Some of the results follow.

Assay: chemical genetic growth profiling, strain panel (AID 1159580);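 note: tested at 20 µM; growth read once vehicle control cultures reached saturation at 30 °C; 1 = growth at the plate median or of vehicle wells; lower values mean less growth of the strain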
Conditions: growth OD

Measured: normalized growth

Nc1ncn([C@@H]2O[C@H](CO)[C@@H](O)[C@H]2O)c(=O)n1
inactive: S. cerevisiae deletion strains, locus YJR066W, strain TOR1, stronger effect = lower value 0.948 | S. cerevisiae deletion strains, locus YKL009W, strain mrt4, stronger effect = lower value 1 | S. cerevisiae deletion strains, locus YKL068W, stronger effect = lower value 0.997 | S. cerevisiae deletion strains, locus YKL085W, strain MDH1 (second series), stronger effect = lower value 0.989 | S. cerevisiae deletion strains, locus YKL085W, strain MDH1, stronger effect = lower value 0.989 | S. cerevisiae deletion strains, locus YKL160W, strain elf1, stronger effect = lower value 0.99 | S. cerevisiae deletion strains, locus YKL190W, strain CNB1, stronger effect = lower value 1.01 | S. cerevisiae deletion strains, locus YKR001C, strain vps1, stronger effect = lower value 1.02 | S. cerevisiae deletion strains, locus YKR026C, strain gcn3, stronger effect = lower value 1.07 | S. cerevisiae deletion strains, locus YKR091W, strain srl3, stronger effect = lower value 0.967 | S. cerevisiae deletion strains, locus YLL001W, strain dnm1, stronger effect = lower value 0.952 | S. cerevisiae deletion strains, locus YLL026W, stronger effect = lower value 0.997 | S. cerevisiae deletion strains, locus YLL041C, strain sdh2, stronger effect = lower value 0.989 | S. cerevisiae deletion strains, locus YLR027C, strain aat2, stronger effect = lower value 0.985 | S. cerevisiae deletion strains, locus YLR039C, strain RIC1, stronger effect = lower value 1.01 | S. cerevisiae deletion strains, locus YLR058C, strain SHM2, stronger effect = lower value 1.02 | S. cerevisiae deletion strains, locus YLR102C, strain apc9, stronger effect = lower value 0.993 | S. cerevisiae deletion strains, locus YLR113W, strain HOG1, stronger effect = lower value 0.951 | S. cerevisiae deletion strains, locus YLR221C, strain rsa3, stronger effect = lower value 1.01 | S. cerevisiae deletion strains, locus YLR258W, strain gsy2, stronger effect = lower value 0.992 | S. cerevisiae deletion strains, locus YLR262C, strain YPT6 (second series), stronger effect = lower value 0.955 | S. cerevisiae deletion strains, locus YLR262C, strain YPT6, stronger effect = lower value 1.06 | S. cerevisiae deletion strains, locus YLR268W, strain sec22, stronger effect = lower value 0.99 | S. cerevisiae deletion strains, locus YLR320W, strain mms22, stronger effect = lower value 1 | S. cerevisiae deletion strains, locus YLR330W, strain CHS5, stronger effect = lower value 1 | S. cerevisiae deletion strains, locus YLR342W, strain FKS1 (second series), stronger effect = lower value 1 | S. cerevisiae deletion strains, locus YLR342W, strain FKS1, stronger effect = lower value 0.932 | S. cerevisiae deletion strains, locus YLR357W, strain rsc2, stronger effect = lower value 1.01 | S. cerevisiae deletion strains, locus YLR370C, strain arc18, stronger effect = lower value 0.985 | S. cerevisiae deletion strains, locus YLR371W, strain rom2, stronger effect = lower value 0.994 | S. cerevisiae deletion strains, locus YLR384C, strain iki3, stronger effect = lower value 0.974 | S. cerevisiae deletion strains, locus YLR418C, strain cdc73, stronger effect = lower value 0.973 | S. cerevisiae deletion strains, locus YML016C, strain PPZ1, stronger effect = lower value 1.01 | S. cerevisiae deletion strains, locus YML032C, strain rad52, stronger effect = lower value 0.998 | S. cerevisiae deletion strains, locus YML120C, strain ndi1, stronger effect = lower value 0.986 | S. cerevisiae deletion strains, locus YML124C, strain tub3, stronger effect = lower value 1 | S. cerevisiae deletion strains, locus YMR058W, strain fet3, stronger effect = lower value 0.989 | S. cerevisiae deletion strains, locus YMR078C, strain ctf18, stronger effect = lower value 0.992 | S. cerevisiae deletion strains, locus YMR125W, strain sto1, stronger effect = lower value 0.962 | S. cerevisiae deletion strains, locus YMR129W, stronger effect = lower value 0.996 | S. cerevisiae deletion strains, locus YMR205C, strain PFK2, stronger effect = lower value 0.967 | S. cerevisiae deletion strains, locus YMR223W, strain ubp8, stronger effect = lower value 0.989 | S. cerevisiae deletion strains, locus YMR231W, strain pep5, stronger effect = lower value 0.985 | S. cerevisiae deletion strains, locus YMR307W, strain GAS1, stronger effect = lower value 0.982 | S. cerevisiae deletion strains, locus YNL067W, strain RPL9B, stronger effect = lower value 1.02 | S. cerevisiae deletion strains, locus YNL071W, strain lat1, stronger effect = lower value 1.01 | S. cerevisiae deletion strains, locus YNL153C, strain GIM3, stronger effect = lower value 1.04 | S. cerevisiae deletion strains, locus YNL183C, strain NPR1, stronger effect = lower value 0.935 | S. cerevisiae deletion strains, locus YNL209W, strain ssb2, stronger effect = lower value 0.997 | S. cerevisiae deletion strains, locus YNL233W, strain BNI4, stronger effect = lower value 1.03 | S. cerevisiae deletion strains, locus YNL248C, strain rpa49, stronger effect = lower value 0.951 | S. cerevisiae deletion strains, locus YNL250W, strain rad50, stronger effect = lower value 1.01 | S. cerevisiae deletion strains, locus YNL271C, strain bni1, stronger effect = lower value 1 | S. cerevisiae deletion strains, locus YNL298W, strain CLA4, stronger effect = lower value 1 | S. cerevisiae deletion strains, locus YNL307C, strain MCK1, stronger effect = lower value 0.998 | S. cerevisiae deletion strains, locus YNL322C, strain KRE1 (second series), stronger effect = lower value 0.978 | S. cerevisiae deletion strains, locus YNL322C, strain KRE1, stronger effect = lower value 1.01 | S. cerevisiae deletion strains, locus YNR049C, strain mso1, stronger effect = lower value 0.968 | S. cerevisiae deletion strains, locus YNR052C, strain pop2, stronger effect = lower value 0.993 | S. cerevisiae deletion strains, locus YOL006C, strain TOP1, stronger effect = lower value 1.07 | S. cerevisiae deletion strains, locus YOL012C, strain htz1 0.991 | S. cerevisiae deletion strains, locus YOL147C, strain pex11, stronger effect = lower value 1 | S. cerevisiae deletion strains, locus YOR001W, strain rrp6, stronger effect = lower value 0.976 | S. cerevisiae deletion strains, locus YOR061W, strain CKA2, stronger effect = lower value 1.02 | S. cerevisiae deletion strains, locus YOR069W, strain VPS5, stronger effect = lower value 1.01 | S. cerevisiae deletion strains, locus YOR070C, strain gyp1, stronger effect = lower value 0.99 | S. cerevisiae deletion strains, locus YOR080W, strain dia2, stronger effect = lower value 0.967 | S. cerevisiae deletion strains, locus YOR083W, strain WHI5, stronger effect = lower value 0.968 | S. cerevisiae deletion strains, locus YOR106W, strain vam3, stronger effect = lower value 0.959 | S. cerevisiae deletion strains, locus YOR136W, strain idh2, stronger effect = lower value 1 | S. cerevisiae deletion strains, locus YOR144C, strain elg1, stronger effect = lower value 0.99 | S. cerevisiae deletion strains, locus YOR184W, strain ser1, stronger effect = lower value 0.996 | S. cerevisiae deletion strains, locus YOR231W, strain MKK1, stronger effect = lower value 0.974 | S. cerevisiae deletion strains, locus YOR265W, strain rbl2, stronger effect = lower value 0.989 | S. cerevisiae deletion strains, locus YOR270C, strain vph1, stronger effect = lower value 0.958 | S. cerevisiae deletion strains, locus YOR290C, strain snf2, stronger effect = lower value 1.01 | S. cerevisiae deletion strains, locus YOR316C, strain cot1, stronger effect = lower value 0.997 | S. cerevisiae deletion strains, locus YPL051W, strain arl3, stronger effect = lower value 0.992 | S. cerevisiae deletion strains, locus YPL078C, strain atp4, stronger effect = lower value 0.958 | S. cerevisiae deletion strains, locus YPL106C, strain sse1, stronger effect = lower value 0.978 | S. cerevisiae deletion strains, locus YPL240C, strain hsp82, stronger effect = lower value 0.986 | S. cerevisiae deletion strains, locus YPL241C, strain CIN2, stronger effect = lower value 1.01 | S. cerevisiae deletion strains, locus YPL256C, strain CLN2, stronger effect = lower value 0.975 | S. cerevisiae deletion strains, locus YPR119W, strain clb2, stronger effect = lower value 0.99 | S. cerevisiae deletion strains, locus YPR141C, strain kar3, stronger effect = lower value 0.99 | S. cerevisiae deletion strains, locus YPR163C, strain tif3, stronger effect = lower value 0.998 | S. cerevisiae deletion strains, locus YPR167C, strain met16, stronger effect = lower value 0.994 | S. cerevisiae deletion strains, strain wtn01, stronger effect = lower value 1.01 | S. cerevisiae strains, strain wild type, stronger effect = lower value 1.01
